Screening results as filed in PubChem.
RecA intein inh = blocks M. tuberculosis RecA intein splicing; hit rate 0.75% among 290,000; AID 2221; cell-free RecA intein splicing, fluorescence; inhibition, % (test concentration not listed); P9WHJ3; in the data active = inhibition above about 30%
Target sequence (P9WHJ3 whole entry, looked up): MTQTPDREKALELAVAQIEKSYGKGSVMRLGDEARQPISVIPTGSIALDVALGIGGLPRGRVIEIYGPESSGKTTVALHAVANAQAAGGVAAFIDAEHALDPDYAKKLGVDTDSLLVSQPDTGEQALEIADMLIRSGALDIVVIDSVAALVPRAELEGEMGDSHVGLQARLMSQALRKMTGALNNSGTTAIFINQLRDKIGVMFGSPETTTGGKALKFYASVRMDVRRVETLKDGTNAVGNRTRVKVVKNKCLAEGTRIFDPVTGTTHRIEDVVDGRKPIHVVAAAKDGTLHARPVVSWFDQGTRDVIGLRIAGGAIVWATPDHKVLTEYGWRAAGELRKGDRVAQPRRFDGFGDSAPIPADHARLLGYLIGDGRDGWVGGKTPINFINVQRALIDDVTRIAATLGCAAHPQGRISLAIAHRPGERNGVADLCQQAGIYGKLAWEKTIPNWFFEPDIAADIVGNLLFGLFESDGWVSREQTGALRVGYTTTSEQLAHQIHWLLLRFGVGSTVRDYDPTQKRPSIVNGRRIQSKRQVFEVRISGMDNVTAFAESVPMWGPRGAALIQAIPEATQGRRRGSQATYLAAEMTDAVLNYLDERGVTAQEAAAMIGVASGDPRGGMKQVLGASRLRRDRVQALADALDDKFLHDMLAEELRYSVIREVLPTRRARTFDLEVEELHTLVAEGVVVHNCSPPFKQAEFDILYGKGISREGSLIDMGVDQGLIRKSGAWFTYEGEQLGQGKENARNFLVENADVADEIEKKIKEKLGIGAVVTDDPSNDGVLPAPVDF
Mtb FBA inh = inhibits M. tuberculosis FBA enzyme; inhibition, % at 1 µM; purified M. tuberculosis FBA, fluorescence read-out; P9WQA3; hit rate 2.3% among 360,000; in the data active = inhibition above about 27%
DUSP3 inh = blocks human VHR1 dual specificity phosphatase; inhibition, % at 13.3 µM; P51452; hit rate 0.52% among 290,000; AID 1654; recombinant VHR phosphatase, pNPP absorbance; in the data active = inhibition above about 50%
GDH-TPI inh = inhibits GDH-TPI coupling enzymes, artifact for Mtb FBA screen. GDH-TPI coupled enzyme counterscreen, NADH absorbance. inhibition, % at 4.8 µM. hit rate 1.2% among 360,000. AID 588335
SARS 3CLpro inh = SARS-CoV 3CLpro protease inhibition; inhibition, % at 6 µM; hit rate 0.14% among 290,000; recombinant SARS-CoV 3CLpro, quenched FRET peptide cleavage; in the data active = inhibition above about 12%
CCHFV vOTU inh = CCHFV vOTU protease inhibition. Pep-AMC fluorescence. inhibition, % at 11.5 µM. hit rate 0.55% among 370,000. AID 651958
Large screens that a line does not name were inactive. Compounds with a hit are over-represented: about 4.7% of the library has one in this group of screens. Cut-off read from the data, not from the text of the source, unless noted: active = inhibition above about 30%; inactive = the rest.

Clc1ccc2c(c1)C1OCCC1C(c1ccco1)N2 (stereo unspecified)	Mtb FBA inh 69
COc1cccc(/C=C2\SC(=O)N(CC(=O)NC3CCS(=O)(=O)C3)C2=O)c1 (stereo unspecified)	DUSP3 inh 60
CC(=O)c1ccc(N2CCN(C(=O)c3cc(-c4cccnc4)nc4ccc(Br)cc34)CC2)cc1	GDH-TPI inh 46
CC(C)Cn1c(N)c(C(=O)COC(=O)c2ccncc2)c(=O)n(C)c1=O	none
CC(C)c1c(C(=O)N/N=C2\CCc3ccccc32)nnn1-c1nonc1N	none
COc1ccc2c(C)c(CCC(=O)NC3CC3)c(=O)oc2c1	Mtb FBA inh 173
Oc1ccc(N2CCN(CC(O)c3ccccc3)CC2)cc1 (stereo unspecified)	DUSP3 inh 50
CCc1c(C(=O)N/N=C/c2cn[nH]c2-c2ccc(F)cc2)csc1C	none
CCN1CCN(c2oc(-c3ccc([N+](=O)[O-])cc3)nc2C#N)CC1	none
COc1ccc(CC(=O)N/N=C(/C)CC(=O)N(C)c2ccccc2)cc1	RecA intein inh 30
Cc1c(C)c2ccc(OC3CCCCC3=O)cc2oc1=O (stereo unspecified)	Mtb FBA inh 153
COc1cc(-c2cc(=O)c3ccc(O)cc3o2)cc(OC)c1OC	none (no result: RecA intein inh, DUSP3 inh, SARS 3CLpro inh)
Cc1ccc(NC(=O)c2ccc3snnc3c2)cc1C	none
Cc1cc(C)nc(SCC(=O)c2ccc(O)cc2O)n1	GDH-TPI inh 50.5
O=C1NCCc2c1[nH]c1ccc([N+](=O)[O-])cc21	none
CCOC(=O)c1ccc(OCCOc2cccc(C)c2)cc1	none
Cc1ccc(/C=N/NC(=O)c2c[nH]c3ccccc23)s1	GDH-TPI inh 49
COc1cc(/C=N/NC(=O)Cc2ccccc2)ccc1Oc1ccc([N+](=O)[O-])cc1[N+](=O)[O-]	none (no result: RecA intein inh)
COc1ccc(C(=O)/C=C/c2ccc(O)cc2)cc1	GDH-TPI inh 31.4
CCC[C@@H](NS(=O)(=O)c1ccc(C)cc1)C(=O)Oc1ccc2c3c(c(=O)oc2c1)CCC3	Mtb FBA inh active
Cc1ccc(S(=O)(=O)N2CCN(C(=O)COC(=O)CSc3ccccc3)CC2)c(C)c1	none (no result: DUSP3 inh, SARS 3CLpro inh)
CC(=O)Nc1ccc(N2C(C(C)=O)=NN(c3ccc(Cl)cc3)C2c2sccc2C)cc1 (stereo unspecified)	none (no result: RecA intein inh)
COc1ccc(N=NC2=C(O)CC(C)(C)CC2=O)c(OC)c1	DUSP3 inh 52.9
CC(C)[C@@H]1NC(=O)c2cc([N+](=O)[O-])cc(I)c2NCC[C@@H](C(N)=O)NC(=O)[C@H](CO)NC1=O	none (no result: RecA intein inh, Mtb FBA inh, GDH-TPI inh, CCHFV vOTU inh)
Cc1c(Cl)cccc1NC(=S)Nc1ccc(S(=O)(=O)Nc2ncccn2)cc1	none (no result: RecA intein inh, DUSP3 inh, SARS 3CLpro inh)
COC(=O)[C@]12C[C@H](CC(=O)NCCCCc3ccccc3)C(=O)N(Cc3ccc4c(c3)OCO4)C1=C[C@H](C(C)C)O[C@@H]2C1CC1	none (no result: RecA intein inh, Mtb FBA inh, DUSP3 inh, GDH-TPI inh, SARS 3CLpro inh)
O=C1NC(=O)/C(=C\c2ccc(Oc3cnccn3)cc2)S1	none
O=[N+]([O-])c1ccc2[nH]c(O)c(N=NC3CCS(=O)(=O)C3)c2c1 (stereo unspecified)	GDH-TPI inh 59.3
CCNc1nc(C)c(CN(C(C)=O)c2ccccc2)nc1C#N	Mtb FBA inh 125.9
O=C(c1ccco1)n1c(=S)nc2ccccn21	GDH-TPI inh 52.0
Cc1ccc2sc(-c3ccc(NC(=O)/C=C\C(=O)O)cc3)nc2c1	Mtb FBA inh active
CN1CCSc2ccc(C(=O)NCc3cccc(F)c3)cc21	Mtb FBA inh 113.0
CCC1NC(=O)c2cc3ccccc3cc2-n2c1nc1cc(OC)c(OC)cc1c2=O (stereo unspecified)	none (no result: RecA intein inh, DUSP3 inh, SARS 3CLpro inh)
O=C(Nc1nnc(SCc2ccc(Cl)cc2)s1)c1ccco1	GDH-TPI inh 32
Nc1c(C(=O)NCc2ccc3c(c2)OCO3)c2nc3ccccc3nc2n1CCCN1CCOCC1	none (no result: RecA intein inh)
CCN1CCN(C(=O)c2cc3c(s2)-c2c(C)cccc2OC3)CC1	Mtb FBA inh active (no result: CCHFV vOTU inh)
O=C1/C(=C/c2ccc(N3CCCC3)cc2)NC(=S)N1C1CC1	DUSP3 inh 52
CC(C)(C)n1nnnc1C(c1cc2cc3c(cc2[nH]c1=O)OCCO3)N1CCSCC1 (stereo unspecified)	Mtb FBA inh 34
C#CCN1CC(COc2ccccc2)OCCS1(=O)=O (stereo unspecified)	none (no result: RecA intein inh, Mtb FBA inh, DUSP3 inh, GDH-TPI inh, SARS 3CLpro inh)
CCOc1ccc(NC(=O)CC(=O)Nc2ccc(OCC)cc2)cc1	none
CCNc1cc2n(c(=O)n1)CCc1cc(OC)c(OC)cc1-2	none
COc1ccc(/C=C2\SC(=O)N(CCC(=O)N3CCCCC3CCO)C2=O)cc1 (stereo unspecified)	GDH-TPI inh 40
CCOC(=O)Cc1csc(NC(=S)NC(=O)c2ccc(F)cc2)n1	none
COc1ccc2cc3cc(C(=O)NCc4cccs4)oc3nc2c1	Mtb FBA inh active, GDH-TPI inh 31.1
CC(C#N)Sc1ncnc2sc3c(c12)CCC3 (stereo unspecified)	none
O=[N+]([O-])c1ccc(Sc2nc3ccccc3[nH]2)c(Cl)c1	none (no result: RecA intein inh, Mtb FBA inh, DUSP3 inh, GDH-TPI inh, SARS 3CLpro inh)
CCOC(=O)c1csc(NC(=O)c2cc3ccccc3o2)n1	GDH-TPI inh 43 (no result: RecA intein inh)
COc1ccc(/C=N/Nc2cc(C)nc(N3CCOCC3)n2)cc1	GDH-TPI inh 33
CC(=O)Nc1ccc(-n2cc(-c3ccccc3)[nH]c2=S)cc1	none
CCC1(C)Cc2ccccc2-c2nc3n(c(=O)c21)CCS3 (stereo unspecified)	none
CC(C)c1ccc(NC(=S)N2CCCC2)cc1	none
COC1=C[C@H](C(=O)NCc2ccccn2)[C@H](C)[C@@H](c2ccccc2)CC1=O	none (no result: RecA intein inh, Mtb FBA inh, DUSP3 inh, GDH-TPI inh, SARS 3CLpro inh)
COc1ccccc1/C=C/C(=O)Nc1cccnc1	GDH-TPI inh 35
COc1ccc(CCC(=O)NCc2cccc(C(F)(F)F)c2)cc1	none (no result: DUSP3 inh)
CC(/C=N/NC(=O)c1cccs1)=C\c1ccco1	DUSP3 inh 51
CSc1ccc(/C=N/N2CCN(Cc3ccccc3)CC2)cc1	none
CC(=O)Oc1cccc(-c2nc3ccccc3c(=O)o2)c1	none
Cn1c(NC(=O)/C=C/c2ccccc2)cc(=O)n(C)c1=O	GDH-TPI inh 62
CCn1c(NCCO)nc2c(c1=O)C(C)(CC)Cc1ccccc1-2 (stereo unspecified)	Mtb FBA inh 159
Cc1ccc(N=C2NC(=O)/C(=C\c3ccsc3)S2)c(C)c1	GDH-TPI inh 33
CC(C)CCn1c(SCC#N)nc2c(sc3ccccc32)c1=O	none
O=C(O)c1ccc(N=N/C(=N\Nc2ccc(C(=O)O)cc2)c2ccccc2)cc1	none (no result: DUSP3 inh, SARS 3CLpro inh)
CCCC(=O)N1CCC1(C)C(=O)Nc1ncc(C(=O)OC)s1 (stereo unspecified)	none (no result: RecA intein inh, DUSP3 inh, SARS 3CLpro inh)
CCOC(=O)Nc1ccc2c(c1)[C@]1(CC(=O)N(CC(C)C)C1c1ccccc1)C(=O)N2C (stereo partly specified)	none (no result: RecA intein inh, Mtb FBA inh, DUSP3 inh, GDH-TPI inh, SARS 3CLpro inh)
CCOC(=O)CNC(=O)CSc1nnc(-c2ccccc2)n1CC	none (no result: RecA intein inh, Mtb FBA inh, DUSP3 inh, GDH-TPI inh, SARS 3CLpro inh)
CCCC(=O)N1CCC(NS(=O)(=O)c2ccc3c(c2)CCN3C(C)=O)CC1	none (no result: RecA intein inh, Mtb FBA inh, DUSP3 inh, GDH-TPI inh, SARS 3CLpro inh)
